Screening results (PubChem BioAssay)
An excerpt weighted towards active compounds, which were near 9.2% of everything screened.
ELG1 genotoxic = induces genotoxicity in HEK293T cells with luciferase-tagged ELG1; Potency, µM (series often up to 46 µM), inactives show top-dose activity change, positive = activation, usual class: activators; 1.3% of 330,000 active; AID 504466; HEK293T ELG1-luciferase reporter, luminescence, 16 h; further: % of control where 0% means no effect; nearly all actives have a fitted effect of over 60% in size
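Screening used a luciferase reporter fused to human ELG1 in HEK293T cells. Luminescence was read on a CCD plate imager after 16 hr exposure and 30 min ONE-Glo incubation.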
FLuc counter = counter-screen for miR-21 project: firefly luciferase inhibitors or activators; P08659; purified FLuc, Km substrates, luminescence inhibition; Potency, µM (highest dose often 57.5 µM), inactives show at the top dose activity change, negative = inhibition, hits mostly inhibitors; 6.9% of 360,000 active;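 further: plate controls were vehicle for no effect and reference inhibitor for full effect; nearly all actives have a fitted effect of over 55% in size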
Target sequence (P08659 whole entry, looked up): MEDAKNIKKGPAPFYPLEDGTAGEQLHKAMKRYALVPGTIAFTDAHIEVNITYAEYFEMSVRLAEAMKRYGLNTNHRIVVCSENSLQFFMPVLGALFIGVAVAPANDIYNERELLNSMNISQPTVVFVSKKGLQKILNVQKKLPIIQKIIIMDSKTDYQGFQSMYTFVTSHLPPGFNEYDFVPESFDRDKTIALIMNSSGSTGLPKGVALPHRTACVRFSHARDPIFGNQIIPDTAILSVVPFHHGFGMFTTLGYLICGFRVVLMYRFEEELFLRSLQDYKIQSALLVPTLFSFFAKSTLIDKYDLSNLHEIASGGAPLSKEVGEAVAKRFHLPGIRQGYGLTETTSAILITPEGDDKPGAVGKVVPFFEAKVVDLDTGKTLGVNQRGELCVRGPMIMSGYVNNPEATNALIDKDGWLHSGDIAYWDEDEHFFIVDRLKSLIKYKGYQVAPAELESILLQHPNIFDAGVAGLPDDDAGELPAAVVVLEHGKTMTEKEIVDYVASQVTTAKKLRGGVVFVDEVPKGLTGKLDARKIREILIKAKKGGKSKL
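Biochemical qHTS of compounds, final roughly 60 µM downward over six points, against 10 nM purified firefly luciferase using Km concentrations of substrates (10 uM D-luciferin, 10 uM ATP) in Tris acetate pH 7.5 buffer; luminescence output.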
SMN2 splice up = SMN2 splice variant enhancement; Potency, µM (series often up to 46.1 µM), inactives show at the highest dose activity change, positive = activation, hits mostly activators; 2.8% of 210,000 active; AID 1458; HEK293 SMN2-luciferase splicing reporter, luminescence, 30-36 h; further: % of control where 0% means no effect; nearly all actives have a fitted effect of over 55% in size
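HEK293 cells carry an SMN2 […]–luciferase reporter in which exon 7 inclusion puts luciferase in frame. Cells were plated 10-12 h before compound addition, then incubated 30-36 h at 37C. ONE-Glo luminescence was read; sodium butyrate at 4.5 mM final served as control.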
NPC1 promoter act = activates the NPC1 promoter; Huh7 NPC1 promoter luciferase reporter, 24 h; 2.4% of 320,000 active; Potency, µM (titrated, usually from 9.22 µM), without a hit: at the top dose activation, actives largely listed as activators; further: % of control where 0% means no effect; nearly all actives have a fitted effect of over 60% in size
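Luciferase expression driven by the NPC1 promoter was measured in stably transfected Huh7 cells after a 24 h compound incubation, using a luciferase reagent and a luminescence read.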
Rab9 promoter act = activates the Rab9 promoter; Huh7 Rab9 promoter-luciferase reporter, luminescence, 24 h; Potency, µM (highest dose often 9.22 µM), without a hit: at the top dose activation, negative = inhibition, actives largely listed as activators; 2.8% of 320,000 active; further: % of control where 0% means no effect; nearly all actives have a fitted effect of over 60% in size
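Cell-based reporter: Huh7 stable for Rab9 promoter-driven luciferase, plated in reduced-serum medium with 10% FBS at 1500 cells/well, compound-treated 24 h at 37 °C, luminescence read after 10 min reagent.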
ELG1 DNA repair = blocks ELG1-dependent DNA repair in HEK293T cells; HEK293T ELG1-luciferase reporter, luminescence, 16 h; DNA damage induced by 5-fluorouridine; Potency, µM (top dose mostly 46.1 µM), for the others: at the highest dose activity change, negative = inhibition, usual class: inhibitors; AID 504467; 2.3% of 330,000 active; further: on the % scale 0 is the no-effect control and ±100 the full control effect; nearly all actives have a fitted effect of over 55% in size
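DMSO vehicle served as the neutral condition. Each well held 2,000 cells given 5-fluorouridine plus compound; after 16 hr at 37 °C/5% CO2, ONE-Glo was added and luciferase measured 30 min later.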
Active calls of the source: *; ? = inconclusive; · = not tested or not shown; ! = a repeat was not active; [ ] = remark or other dose. The call rests on the fitted dose curve; in most records, active means well fitted curve in the direction sought with a large enough effect; inconclusive means small, poorly fitted or top-dose-only effect, or another doubt; inactive means no such curve, though single readings can be large; an effect the other way counts as inactive or inconclusive. Potency means the concentration at half of the fitted maximal effect.

SMILES | ELG1 genotoxic | FLuc counter | SMN2 splice up | NPC1 promoter act | Rab9 promoter act | ELG1 DNA repair
Cc1cccc(NC(=S)NNC(=O)c2ccc(O)cc2O)c1C | -12% | ? | -48% | -1% | 16% | 10µM*
CCCSc1nsc(NC(=O)CCC)n1 | 8% | 12µM* | 5µM* | 2.8µM* | 1.4µM* | ?
N#C[C@H]1[C@H](c2ccccc2)[C@](C#N)(C(=O)c2ccccc2)[C@@H]2C=Cc3ccccc3N21 | 2% | ? | -71% | 9% | · | 13µM*
O=S(=O)(O)c1ccc2cc(N=Nc3cc(S(=O)(=O)O)c4cccnc4c3O)ccc2c1 | · | · | 5%[9.22 µM] | · | · | ·
Cc1cc(C)nc(S/C=C/C(=O)c2ccc(F)cc2)n1 | 16% | 1.9µM* | · | -6% | -19% | ?
Cc1ccccc1CNC(=O)Nc1cccs1 | 8% | 21µM* | 15% | 29% | 25% | ?
CCOC(=O)CC(=O)CSc1nc2c(cc1C#N)CCCCC2 | 7.1µM* | 9.5µM* | ? | 21% | ? | ?
CCOCC(=O)O | · | · | -11% | · | · | ·
COc1cc(OC)c(NC(=O)C2=C(C)C(=O)OC23CCCCC3)cc1Cl | · | 2% | -6% | · | · | ·
Cc1ccc(NC(=O)c2cc3c(=O)oc4ccccc4c3s2)nc1 | 7% | -1% | 0% | 1% | 1% | -2%
CC1CCc2c(sc(NC(=O)c3ccc(-c4ccccc4[N+](=O)[O-])o3)c2C#N)C1 (stereo not drawn) | -4% | 11µM* | -10% | 4% | 14% | 5%
C=CCn1c(SCc2nc3cc(C(=O)OC)ccc3c(=O)[nH]2)nc2sc(CC)cc2c1=O | -1% | 1% | -5% | -3% | 1% | 8.2µM*
COc1cc2c(cc1OC)N1C(=O)CC(OCC(=O)O)C3C4CC5(CCN5C(=O)C4=O)C2C31 (stereo not drawn) | -12% | 5% | · | -3% | -7% | 2%
CCOc1ccc(-c2nnc(N)s2)cc1 | 11µM* | 13µM* | 11µM* | ? | ? | ?
CC(C)c1ccc(Nc2c(-c3ccco3)nc3ccccn23)cc1 | · | 24µM* | ? | · | · | ·
COc1ccc(CNC(=O)Nc2ccc(OC)cc2)cc1 | 15% | -2% | 29% | -1% | -4% | 13%
CCc1nnc(NC(=O)c2c(C)nn(-c3ccccc3)c2Cl)s1 | 2% | ? | -7% | 13% | 0% | -2%
NC(=O)c1nc[nH]c1C(=O)Nc1cccc(NC(=O)c2cccc(C(F)(F)F)c2)c1 | 1% | · | · | · | · | ?
Cc1ccc(SC(=O)c2c([N+](=O)[O-])c(C)nn2C)cc1 | -9% | -4% | · | -1% | 0% | -1%
COc1ccc(C(=O)Nc2cccc(-c3cn4ccsc4n3)c2)c(OC)c1 | · | 2.7µM* | · | · | · | ·
Cc1c(-c2ccc(OCc3ccccc3)cc2)nc2ccccc2c1C(=O)O | -2% | 21µM* | · | 16% | 3% | ?
Cc1cc(Cl)nc(NC(=O)CSc2ccc(Cl)cc2)n1 | · | · | -12%[9.22 µM] | · | · | ·
CC(=O)c1ccc(Nc2nc(C)cc(C)n2)cc1 | ? | 27µM* | · | ? | ? | ?
CN1CCN(c2ccc(NC(=O)c3ccc4c(c3)OCCO4)cc2)CC1 | 4.6µM* | 6µM* | 11µM* | 2.2µM* | 3.2µM* | ?
O=C1N[C@@H](Cc2c[nH]c3ccccc23)COC(=O)[C@H](Cc2ccc(F)cc2)C/C=C\C[C@@H]1CC(=O)N(CCO)Cc1ccccc1 | -9% | · | · | · | · | 23µM*
COc1cccc(N=Nc2ccc3cccnc3c2O)c1 | 16µM* | 8.5µM* | · | 20% | 11% | 2.3µM*
